Only some compounds are listed: those with a hit (about 1.3% of all), similar ones and a draw of the others.
NADH coupling = inhibition of NAD/NADH coupling enzymes, library profiling; coupled PK/LDH NADH assays, four targets; IC50, µM (top dose mostly 10 µM), for inactives: at the highest dose inhibition; hit rate 0.02% among 65,000; AID 774;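 active means single-dose screening hits from any of four coupled enzyme assays that gave an IC50 when retested across doses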;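 further: the DPM-DC format reads NADH fluorescence rather than 340 nm absorbance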
PMK inhibit = inhibitors of Streptococcus pneumoniae phosphomevalonate kinase. hit rate 0.49% among 65,000. purified PMK, PK/LDH-coupled NADH absorbance 340 nm. inhibition, % at 10 µM;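 active means top-ranked compounds by inhibition in the single 10 µM screen, taking a fixed number of the strongest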;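 further: 0% = full reaction with DMSO carrier and 100% = background rate without enzyme reaction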
MK inhibit = S. pneumoniae mevalonate kinase inhibition; purified MK, PK/LDH-coupled NADH absorbance 340 nm; AID 555; hit rate 0.48% among 65,000; inhibition, % at 10 µM;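 active means ranked among the strongest by inhibition in the single 10 µM screen, a fixed top-ranked set picked for dose follow-up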
Spn DPM-DC inh = blocks S. pneumoniae diphosphomevalonate decarboxylase. purified DPM-DC, PK/LDH coupled NADH fluorescence. calls only at 10 µM. hit rate 0.49% among 65,000. AID 556;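 active means the 320 compounds with the highest percent inhibition in the single-dose primary screen, excluding strongly autofluorescent ones, cut at about 32% in these data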;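 further: kinetic rate of NADH fluorescence loss reporting ADP formed by the decarboxylase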
Numbers without * were called inactive; i = inactive; / = no result shown; + = active, no number; [ ] = dose if it differs, or a comment.

SMILES	NADH coupling	PMK inhibit	MK inhibit	Spn DPM-DC inh
CC(CN1CCN(C)CC1)OC(=O)c1ccc(Cl)cc1 (stereo not drawn)	10%	28*	2	i
COc1ccc(C(O)C(CC(=O)NCCCOC(C)C)C(=O)NCCCOC(C)C)cc1OC (stereo not drawn)	3%	8	0	i
COC(=O)CCC(=O)Nc1ccc(Br)cc1	7%	9	2	i
O=C(c1cc2nc(-c3ccco3)cc(C(F)(F)F)n2n1)N1CCc2ccccc2C1	20%	30*	10	/
O=C(COC(=O)CCc1c[nH]c(=O)[nH]1)Nc1ccccc1	11%	25*	0	i
COc1ccc(-c2nn3c(-c4ccccn4)nnc3s2)cc1OC	15%	5	7	+
CC(CNC(=O)C1CCCCC1)NC(=O)C1CCCCC1 (stereo not drawn)	6%	10	8	i
Cc1ccc(CN(C)CCc2ccccn2)cc1	20%	3	56*	i
O=C(Cc1cccs1)N(Cc1ccco1)C1(C(=O)NC2CCCC2)CCCCC1	4%	1	11	i
CCOC(=O)C1=C(C)NC(SCc2cc(=O)[nH][nH]2)=C(C#N)C1c1cccs1 (stereo not drawn)	4%	4	7	i
O=C(c1ccccc1F)N(Cc1ccc(F)cc1)C1CCS(=O)(=O)C1 (stereo not drawn)	9%	13	15	i
COc1ccccc1N(C)S(=O)(=O)c1ccc(C(=O)OCC(=O)NCc2ccco2)cc1	5%	15	0	i
S=c1[nH]nc(-c2ccncc2)n1Cc1ccccc1	16%	16	18	i
COc1ccc2[nH]cc(C3N4CC5(C)CN3CC(C)(C4)C5=O)c2c1 (stereo not drawn)	20%	13	48*	i
CCOc1cc(CN2CCCCC2)ccc1OC	0%	0	1	i
COc1ccc(C2=NOC(C(=O)NCCCN3CCOCC3)C2)cc1 (stereo not drawn)	2%	3	0	i
O=c1[nH]c2cc3c(cc2cc1CN(CCCO)Cc1nnnn1Cc1ccc(F)cc1)OCO3	17%	9	7	+
Cc1cccc2nc(Cn3c(=O)n(CCC(=O)NCc4ccco4)c(=O)c4ccccc43)cc(=O)n12	7%	20	0	i
CCOC(=O)c1cc2nc(Nc3ccc(OC)cc3)sc2s1	15%	5	0	+
CC1CC(C)CN(c2nc3c(c(=O)n(C)c(=O)n3C)n2CCSc2nc3ccccc3o2)C1 (stereo not drawn)	6%	13	6	i
CCOc1ccc(N(CC(=O)NC(C)CC)S(=O)(=O)c2c(C)noc2C)cc1 (stereo not drawn)	4%	9	3	i
Nc1ccc(C(=O)c2ccc3c(c2)OCCO3)cc1N	3%	0	6	i
CCC(C)NC(=O)C1CCN(c2nc(C)cc(C)n2)CC1 (stereo not drawn)	8%	19	0	i
Cc1ccc(C(=O)CSc2nnc(-c3ccco3)n2CC2CCCO2)cc1 (stereo not drawn)	4%	8	5	i
CCOc1cc(C(=O)NCCN2CCOCC2)cc(OCC)c1OCC	18%	3	50*	i
SMILES	NADH coupling	PMK inhibit	MK inhibit	Spn DPM-DC inh
COc1cc(OC)c(-c2nc3cnccc3n2C)cc1OC	1%	2	0	i
COC(=O)c1ccc(NC(=O)Cn2nnc3ccccc32)cc1	3%	10	8	i
COc1ccccc1-c1nnc2sc(-c3ccc(N(C)C)cc3)nn12	10%	3	3	+
Cc1cc(N2CCOCC2)n2nc(C)c(-c3ccccc3)c2n1	9%	17	9	i
CCOC(=O)N1CCC(NC(=O)CSc2cc(=O)n(C)c3ccccc23)CC1	38%	42*	35	+
O=C1c2ccccc2C(O)(Cc2ccccc2)N1c1ccc2c(c1)OCO2 (stereo not drawn)	7%	16	0	i
COc1cc(CN2CC(C)OC(C)C2)cc(OC)c1 (stereo not drawn)	15%	0	45*	i
Cc1cc(C)c2c(n1)nn1c(N3CCN(c4ccccc4)CC3)cc(C)nc21	20%	2	10	+
CC1CCCCN1c1nnc(NC(=O)Cn2c(=O)oc3ccccc32)s1 (stereo not drawn)	5%	16	0	i
Cc1cccc2cc(CN(Cc3ccco3)S(=O)(=O)c3ccc4c(c3)OCCO4)c(=O)[nH]c12	17%	5	5	+
c1ccc2[nH]c(SN3CCOCC3)nc2c1	26%	13	54*	i
N#C/C(=C\c1ccc[nH]1)S(=O)(=O)c1ccccc1	6%	1	12	i
COC(=O)c1nn(-c2c(C)n(C)n(-c3ccccc3)c2=O)cc1O	2%	0	6	i
Cc1ccc(C)c(-c2nc3cc(N)ccc3o2)c1	3%	0	4	+[fluoresces]
CN(CCc1ccccn1)Cc1ccc(Cl)cc1	20%	0	59*	i
COc1ccc2c(c1)C1(C)CC(C)(C)N2C(=O)N1c1ccccc1 (stereo not drawn)	10%	0	2	+
COC(=O)c1c(C(=O)OC)c2ccncn2c1Cl	24%	17	10	+
COc1ccc(Cl)cc1NC(=O)C1CCCN(S(=O)(=O)c2cccc3nonc23)C1 (stereo not drawn)	24%	17	54*	i
Cc1nn(Cc2ccccc2)c2c1C(c1ccncc1)C(C#N)=C(N)O2 (stereo not drawn)	4%	31*	8	i
COc1ccc(NC2CC(=O)NC2=O)cc1 (stereo not drawn)	9%	26*	0	i
CCC(=O)Oc1ccc2c(C)cc(=O)oc2c1C	5%	12	7	+[fluoresces]
C#CCNc1nc(CC)nc2c1nnn2Cc1ccccc1F	5%	9	5	i
CCCCNC(=O)c1ccc2nc(-c3ccco3)c(-c3ccco3)nc2c1	20%	7	17	+
O=C(COc1ccc(-n2cnnn2)cc1)NC(=O)NCc1ccccc1	6%	18	0	i
COc1cccc(N2C(=O)CC(N3CCC(C(N)=O)(N4CCCCC4)CC3)C2=O)c1 (stereo not drawn)	10%	9	13	i
SMILES	NADH coupling	PMK inhibit	MK inhibit	Spn DPM-DC inh
CCOc1ccc2[nH]c(=O)c(CN(CCO)C(=O)c3ccc(Br)cc3)cc2c1	19%	42*	1	i
COc1cc2c(cc1OC)-c1cc(NCc3ccccn3)nc(=O)n1CC2	35%	17	52*	/
O=C(Nc1ccccc1)N(CCCN1CCOCC1)Cc1cc2cc3c(cc2[nH]c1=O)OCCO3	5%	13	12	/
COc1cccc2cc(C(=O)N3CCc4ccccc4C3)c(=O)oc12	5%	9	5	i
Cc1cc(C(=O)CSc2nnnn2-c2ccc(Cl)cc2)c(C)n1CC1CCCO1 (stereo not drawn)	17%	16	3	+
COc1ccc(OC(C)C(=O)N2CC(C)OC(C)C2)cc1 (stereo not drawn)	5%	4	9	i
COc1ccc(CN2CCCCC2C(=O)Nc2ccc(OC)c(OC)c2)cc1OC (stereo not drawn)	7%	7	5	i
CC(C)(C)NC(=O)CSc1nnc(-c2ccccn2)n1-c1ccccc1	5%	28*	3	i
COc1ccccc1CN1CCN(C(CC(C)C)c2nnnn2Cc2cccs2)CC1 (stereo not drawn)	7%	15	5	i
COc1cc(-c2nnc(COc3ccc4ccccc4c3)o2)cc(OC)c1OC	15%	28*	16	i

Compound activity as filed in PubChem.
